Source: paper PMC5540273 (PLoS ONE, 2017)

Columns and labels:
Details in all cases: concentration: 1 μM, replicates: in singlicate; n = 1
MAP3K3 = tested on: MAP3K3
MAP3K4 = tested on: MAP3K4
MAP4K2 = tested on: MAP4K2
MAP4K3 = tested on: MAP4K3
MAP4K4 = tested on: MAP4K4
MAP4K5 = tested on: MAP4K5
MAPKAPK2 = tested on: MAPKAPK2
MAPKAPK5 = tested on: MAPKAPK5
MARK1 = tested on: MARK1
MARK2 = tested on: MARK2
MARK3 = tested on: MARK3
MARK4 = tested on: MARK4
MAST1 = tested on: MAST1
MEK1 = tested on: T1, MEK1
T1 construct: gene MAP2K1

MEK2 = tested on: T2, MEK2
T2 construct: gene MAP2K2

MEK3 = tested on: T3, MEK3
T3 construct: gene MAP2K3

MEK4 = tested on: T4, MEK4
T4 construct: gene MAP2K4

MEK5 = tested on: T5, MEK5
T5 construct: gene MAP2K5

MEK6 = tested on: T6, MEK6
T6 construct: gene MAP2K6

MELK = tested on: MELK
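Further: KINOMEscan kinase panel screen.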

| SMILES | %Inh (MAP3K3) [%] | %Inh (MAP3K4) [%] | %Inh (MAP4K2) [%] | %Inh (MAP4K3) [%] | %Inh (MAP4K4) [%] | %Inh (MAP4K5) [%] | %Inh (MAPKAPK2) [%] | %Inh (MAPKAPK5) [%] | %Inh (MARK1) [%] | %Inh (MARK2) [%] | %Inh (MARK3) [%] | %Inh (MARK4) [%] | %Inh (MAST1) [%] | %Inh (MEK1) [%] | %Inh (MEK2) [%] | %Inh (MEK3) [%] | %Inh (MEK4) [%] | %Inh (MEK5) [%] | %Inh (MEK6) [%] | %Inh (MELK) [%] |
| --- | --- | --- | --- | --- | --- | --- | --- | --- | --- | --- | --- | --- | --- | --- | --- | --- | --- | --- | --- | --- |
| Fc1cccc(COc2ccc(Nc3ncnc4nn5ccccc5c34)cc2Cl)c1 [GW689066] | 0 | 0 | 0 | 0 | 0 | 0 | 4 | 0 | 0 | 0 | 0 | 0 | 23 | 0 | 0 | 0 | 8 | 45 | 0 | 5 |
| CCCc1ccc(S(=O)(=O)NC2CCN(c3ccnc(Nc4ccc(OC)cc4)n3)C2)cc1 (stereo not shown) [GSK1379737] | 0 | 0 | 0 | 0 | 0 | 0 | 29 | 0 | 0 | 0 | 0 | 0 | 43 | 0 | 0 | 0 | 12 | 0 | 0 | 0 |
| Cl.c1ccc(Cn2ccc3cc(Nc4ncnc5ccccc45)ccc32)cc1 [GW275568] | 0 | 5 | 0 | 1 | 4 | 3 | 7 | 0 | 17 | 28 | 1 | 30 | 0 | 14 | 6 | 11 | 19 | 84 | 5 | 9 |
| CCc1nc(-c2cccc(C)c2)c(-c2ccnc(NC(=O)c3ccccc3)c2)s1 | 22 | 0 | 0 | 0 |  | 0 | 0 | 0 |  | 0 | 0 | 28 | 25 | 5 | 2 | 7 | 4 | 54 | 0 | 22 |
| Nc1nc(-c2ccc3c(N)n[nH]c3c2)cc(N2CCCCC2)n1 [GSK2228768] | 0 | 2 | 0 | 0 | 0 | 0 | 3 | 0 | 0 | 0 | 0 | 0 | 0 | 0 | 0 | 2 | 0 | 8 | 0 | 0 |
| Cl.O=S(=O)(c1cccc(F)c1)c1ccc(Nc2ncnc3cc(Br)sc23)cc1Cl [GSK306886] | 0 | 9 | 0 | 0 | 0 | 0 | 0 | 0 | 0 | 0 | 0 | 1 | 0 | 0 | 6 | 0 | 22 | 26 | 38 | 0 |
| COc1ccc(-c2oc3ncnc(N)c3c2-c2ccc(OC)cc2)cc1 [SB-589132] | 0 | 0 | 0 | 0 | 0 | 0 | 19 | 0 | 0 | 0 | 2 | 0 | 53 | 0 | 0 | 0 | 0 | 88 | 0 | 8 |
| Clc1ccc(-c2cc(-c3c[nH]nc3-c3ccccn3)ccn2)cc1 [GW681251] | 0 | 19 | 0 | 0 | 63 | 18 | 13 | 0 | 0 | 0 | 0 | 0 | 0 | 39 | 0 | 0 | 2 | 0 | 0 | 40 |
| Nc1nccc2scc(-c3ccc4c(c3)CCN4C(=O)Cc3cc(F)ccc3F)c12 [GSK2587663] | 0 | 10 | 0 | 3 | 0 | 9 | 20 | 0 | 0 | 0 | 4 | 0 | 9 | 0 | 0 | 0 | 5 | 67 | 0 | 0 |
| Cn1ccc2ncnc(Oc3ccc(NC(=O)Nc4cccnc4)c(Cl)c3)c21 | 0 | 2 | 0 | 0 | 0 | 0 | 0 | 0 | 0 | 0 | 0 | 4 | 0 | 0 | 0 | 0 | 0 | 5 | 0 | 10 |
| COc1ccc(NC(=O)c2ccc(-c3cc(-c4nnc(C)o4)ccc3C)cc2)cc1 [GW595885] | 0 | 20 | 0 | 0 | 4 | 0 | 25 | 0 | 0 | 0 | 0 | 0 | 5 | 0 | 0 | 0 | 9 | 0 | 0 | 0 |
| OCCOCCn1ccc2ncnc(Nc3ccc(Oc4cccc(Cl)c4)c(Cl)c3)c21 | 0 | 0 | 0 | 0 | 0 | 0 | 0 | 0 | 25 | 0 | 0 | 31 | 0 | 8 | 40 | 0 | 0 | 89 | 0 | 0 |
| Nc1n[nH]c2nnc(-c3ccccc3)cc12 [SB-517389] | 0 | 32 | 0 | 0 | 3 | 0 | 5 | 0 | 0 | 0 | 0 | 0 | 0 | 0 | 0 | 0 | 24 | 38 | 0 | 0 |
| COc1ccc(Nc2nccc(N3CCC(NC(=O)Nc4ccc5c(c4)OCO5)C3)n2)cc1 (stereo not shown) [GSK1379745] | 0 | 15 | 0 | 5 | 5 | 4 | 17 | 0 | 0 | 0 | 13 | 9 | 0 | 0 | 0 | 0 | 25 | 32 | 0 | 0 |
| CC(C)(C)OC(=O)NC1CCCN(c2cc(-c3ccc4c(N)n[nH]c4c3)nc(N)n2)C1 (stereo not shown) [GSK2286096] | 0 | 17 | 0 | 3 | 0 | 0 | 0 | 0 | 0 | 0 | 0 | 0 | 0 | 100 | 0 | 0 | 7 | 30 | 0 | 0 |
